Assay outcomes as filed in PubChem.
The sample as a whole holds a higher share of hits than the screen did.
CBX7 inh: blocks human CBX7 binding to H3K27me3 peptide. AlphaScreen His6-CBX7 / biotin-H3K27me3 peptide binding; stronger effect = lower value. normalised signal (fraction of DMSO) (no concentration beside the values). AID 1224903. 1.1% of 66,000 active; in the data active means normalised signal below about 0.5
Target sequence (O95931 whole entry, looked up): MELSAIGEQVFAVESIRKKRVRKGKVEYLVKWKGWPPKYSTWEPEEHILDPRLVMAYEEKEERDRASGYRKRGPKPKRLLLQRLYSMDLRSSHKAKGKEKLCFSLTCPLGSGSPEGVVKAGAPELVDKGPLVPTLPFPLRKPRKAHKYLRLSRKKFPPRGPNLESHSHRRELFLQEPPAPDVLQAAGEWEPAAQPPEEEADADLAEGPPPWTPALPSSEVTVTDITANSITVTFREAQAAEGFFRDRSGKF
Starred values were filed as active, the others as inactive.

SMILES	CBX7 inh
CN(c1ccccc1)S(=O)(=O)c1ccc(C(=O)Nc2nc(-c3ccc(Cl)cc3)cs2)cc1	0.885
CCOc1ccc2nc(N3CCCC(C(=O)N4CCN(c5cccc(Cl)c5)CC4)C3)sc2c1 (stereo unspecified)	0.711
N#Cc1nc(-c2ccc(F)cc2)oc1N1CCCCCC1	0.794
Cc1cccc(OCc2nc(-c3cccnc3)no2)c1C	1.03
Cc1cc(NC(=O)CSc2nnc(CNC(=O)c3c(F)cccc3Cl)o2)no1	0.0292*
Fc1ccc(C(c2ccccc2)N2CCN(CCCc3c[nH]c4ccccc34)CC2)cc1 (stereo unspecified)	0.512
Cc1nc2cc(-c3cccc(F)c3)nn2c(C)c1CCC(=O)N1CCOCC1	1.02
Cc1ccc2nc(-c3ccncc3)c(NC3CCCC3)n2c1	1.12
O=C(NCc1ccc(Cl)cc1)c1cc(-c2ccc(F)cc2)nc2ccccc12	0.919
COc1ccc(CN2C(=O)c3cccnc3C2Nc2ccc(Br)cc2F)cc1 (stereo unspecified)	0.192*
COc1ccccc1-n1cnc2cc(NCc3ccc(C(C)C)cc3)ccc21	0.203*
CCN(CC)c1ccc(C2C(C(=O)Nc3ccc(C)cn3)=C(C)NC3=C2C(=O)CCC3)cc1 (stereo unspecified)	0.766
CCN(CCCNC(=O)CCCN1C(=O)COc2ccc(C)cc21)c1cccc(C)c1	0.849
COc1ccc(-c2nnc(Oc3cccc(NC(C)=O)c3)c3ccccc23)cc1	0.836
c1ccc(COc2ccc(Oc3ncnc4sc5c(c34)CCCC5)cc2)cc1	1.18
Cc1cccc2nc(-c3ccc(Cl)cc3)c(Nc3ccc4c(c3)OCCO4)n12	0.811
Cn1c(NC(=O)c2ccccc2Cl)nc2ccccc21	0.814
CC1CCN(c2nc3nonc3nc2Nc2ccc3c(c2)OCO3)CC1	0.945
O=C(Nc1nc(-c2ccc(Cl)cc2)cs1)c1ccc2c(c1)OCO2	1.08
CCc1ccc(-c2nc(SCC(=O)NCCOC)c(-c3ccc(OC)c(OC)c3)[nH]2)cc1	0.867
CCC1Sc2ccccc2N(CC(=O)NCCCN2CCOCC2)C1=O (stereo unspecified)	1.02
COc1ccc(N2Cc3cccc(C(=O)NCCN4CCOCC4)c3C2=O)cc1	0.959
Cc1ccccc1NC(=O)C1c2ccccc2C(=O)N2CCc3ccccc3C12 (stereo unspecified)	0.97
Cc1ccc2oc(-c3ccc(NC(=O)c4ccc(C)c(Cl)c4)cc3)nc2c1	0.963
CC(NC(=O)CN1C(=O)COc2ccc(S(=O)(=O)N3CCCC3)cc21)c1ccc2c(c1)OCCO2 (stereo unspecified)	1.06
SMILES	CBX7 inh
CC(=O)Nc1ccc(Nc2nc(-c3ccccc3)cs2)cc1	0.862
COc1ccc(CN2C(=O)c3cccnc3C2Nc2ccc(OC)cc2)cc1 (stereo unspecified)	0.0167*
CCOc1ccc(CNc2ccc3c(c2)ncn3CC)cc1	0.862
CCCCn1cnc2cc(NCc3ccc(Br)cc3)ccc21	0.255*
CCOC(=O)c1cc(-c2ccc(OC)cc2)n(CCC(=O)NC2CCCCC2C)c1C (stereo unspecified)	1.1
Cc1ccc(-c2cc(C(=O)NCCN3CCCCC3C)c3ccccc3n2)cc1C (stereo unspecified)	1.08
Cc1ccccc1Cc1c(C)nc2nc(SCC(=O)NC(C)(C)C)nn2c1C	1.04
NS(=O)(=O)c1ccc(CCNC2CC(=O)N(CC(c3ccccc3)c3ccccc3)C2=O)cc1 (stereo unspecified)	1.22
CCCCCn1c(=O)[nH]c2cc(C(=O)NCc3ccc(Cl)cc3)ccc2c1=O	1.04
COc1cc(Nc2nc(SCC(=O)Nc3cc(C)[nH]n3)nc3ccccc23)cc(OC)c1	1.04
CCC1=Nc2cc(C(=O)NCc3ccc(OC)cc3)ccc2Sc2ccc(C)cc21	0.758
CCCCn1cnc2cc(NCc3ccc(Cl)cc3)ccc21	0.223*
COC(=O)c1ccc(C(=O)NCCc2c(C)[nH]c3ccc(OCc4ccccc4)cc23)cc1	0.823
COc1ccccc1CNc1ccc2c(c1)ncn2C(C)(C)C	0.665
COc1ccc(NC(=O)c2c(NCc3sccc3C)sc3c2CCCCC3)c(OC)c1	0.52
Cc1nc2c(C(=O)N3CCCC(C)C3)cnn2c(C)c1Cc1ccc(Cl)cc1 (stereo unspecified)	1
COc1ccc(NC(=O)c2cnc(N3CCN(c4ccccc4OC)CC3)c3ccccc23)cc1Cl	0.911
Cc1ccc([N+](=O)[O-])cc1-c1[nH]c(-c2ccc(F)cc2)nc1-c1ccccc1	0.479*
COc1ccc(NC2c3ncccc3C(=O)N2Cc2ccc(F)cc2)cc1Cl (stereo unspecified)	0.616
COc1ccc(-c2nc(-c3ccccc3)c(-c3ccc(Sc4ccccc4)cc3)[nH]2)cc1OC	0.726
CCN(CCCNC(=O)c1nn(-c2ccccc2OC)c(=O)c2ccccc12)c1cccc(C)c1	0.481*
CC1CCN(c2oc(-c3ccccc3)nc2C#N)CC1	0.412*
CN(CC(=O)Nc1c2c(nc3c1CCC3)CCCC2)Cc1ccccc1	0.242*
COc1ccc(CN2C(=O)c3cccnc3C2Nc2ccc(C)cc2)cc1 (stereo unspecified)	0.503
